SW480 rereplic – inducers of DNA re-replication in SW480 colon cancer cells; actives 1.8% (n = 340,000); SW480 DNA re-replication, Hoechst DNA content imaging, 48 h; Potency, µM (top dose mostly 46.1 µM), for the others: top-dose re-replication activation, most hits filed as activators; further: % of control where 0% means no effect; nearly all actives have a fitted effect of over 55% in size
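Treated cells incubate 48 hr (37 C, 5% CO2), are stained 40 min with Hoechst, and nuclear fluorescence is enumerated; a rise in nuclei with high DNA signal marks re-replication.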
KB-V1 cytotox – kills drug-selected multidrug resistant KB-V1 cells. KB-V1 MDR cells viability, CellTiter-Glo, 72 h. AID 1347076. Potency, µM (series often up to 46.1 µM), actives largely listed as cytotoxic. actives 3.4% (n = 400,000); further: on the % scale 0 is the no-effect control and ±100 the full control effect; nearly all actives have a fitted effect of over 60% in size
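Cytotoxicity via CellTiter-Glo luminescence after 72 h compound exposure at 37 degrees C. Cells: drug-selected KB-V1 line, DMEM phenol-red free plus 10% FBS. Compounds tested at multiple concentrations; normalized data fitted to concentration-effect curves.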
HT1080-NT tox – kills 2HG-producing HT-1080-NT fibrosarcoma cells; HT-1080-NT fibrosarcoma viability, CellTiter-Glo ATP luminescence, 48 h; Potency, µM (top dose mostly 46.1 µM), without a hit: top-dose activity, negative = less viability, actives largely listed as cytotoxic; actives 1.6% (n = 360,000);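 further: NT is the 2HG producing partner of a matched IDH1 knockdown line; 0% = DMSO-treated cells and -100% = media-only wells without cells; nearly all actives have a fitted effect of over 55% in size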
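Read-out is CellTiter-Glo luminescence after 10 minutes at room temperature, following 48 hours' compound treatment of HT-1080-NT cells (750 cells/well, RPMI, 5% FBS, 37 degrees C).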
MCF10A rereplic – induces DNA re-replication in MCF 10a normal breast cells. MCF 10A DNA re-replication, Hoechst nuclear intensity, 48 h. Potency, µM (highest dose often 46.1 µM), inactives show top-dose activity, positive = re-replication, actives largely listed as activators. actives 2.9% (n = 350,000). AID 624296; further: % of control where 0% means no effect; nearly all actives have a fitted effect of over 50% in size
KB-3-1 cytotox – KB-3-1 parental cell cytotoxicity; AID 1347075; Potency, µM (doses to about 46.1 µM), most hits filed as cytotoxic; KB-3-1 viability, CellTiter-Glo ATP luminescence, 72 h; actives 1.4% (n = 400,000); further: on the % scale 0 is the no-effect control and ±100 the full control effect; nearly all actives have a fitted effect of over 60% in size
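Cytotoxicity measured as CellTiter-Glo luminescence after 72 h at 37 C. Compound titrations were pinned onto drug-naive KB-3-1 parental adenocarcinoma cells grown in DMEM with 10% FBS, and normalized data fitted to concentration-response curves.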
HT1080 IDH1KD tx – kills HT-1080 cells with IDH1 knockdown | AID 686971 | actives 2% (n = 360,000) | Potency, µM (series often up to 46.1 µM), for inactives: at the top dose activity, negative = toxicity, usual class: cytotoxic | HT-1080 IDH1 knockdown viability, ATP luminescence, 48 h;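 further: 0% = DMSO wells and -100% = cell-free medium wells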
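IDH1KD HT-1080 cells, 750/well, RPMI + 5% FBS; compound pinned after 2 h settling; 48 h, 37 °C; CellTiter-Glo luminescence; % activity normalised to DMSO and no-cell wells; curves fitted, classed by r2 and efficacy.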
Numbers without * were called inactive; i = inactive; ? = inconclusive; · = not tested or not shown; [ ] = another dose, or the depositor's remark. Compounds with a hit are over-represented: about 8% of the library has one in this group of screens. The call rests on the fitted dose curve; in most records, active means well fitted curve in the direction sought with a large enough effect; inconclusive means small, poorly fitted or top-dose-only effect, or another doubt; inactive means no such curve, though single readings can be large; an effect the other way counts as inactive or inconclusive. Potency means the concentration at half of the fitted maximal effect.

SMILES	SW480 rereplic	KB-V1 cytotox	HT1080-NT tox	MCF10A rereplic	KB-3-1 cytotox	HT1080 IDH1KD tx
CC(=O)Nc1ccc(S(=O)(=O)N(C)c2ccc(OCC(=O)Nc3ccccc3C(C)=O)cc2)cc1	10%	?	-9%	?	i	-15%
Cc1ccc(CSc2ccc3nnc(-c4cccnc4)n3n2)cc1	-21%	?	-8%	8%	i	-8%
CCc1ccccc1NC(=O)c1ccc(Cn2cc([N+](=O)[O-])cn2)cc1	1µM*	i	-1%	-2%	i	-2%
CCCOC(=O)c1ccc(-n2nnnc2SCC(=O)N2CCCCC2)cc1	4%	i	-7%	-181%[0.0737 µM]	i	-17%
Cc1ccc(NC(=O)Cc2ccc(Cl)cc2)cc1S(=O)(=O)N1CCCCCC1	-30%	i	?	12%	?	?
Cc1nc2ncnn2c(N2CCCC(C(=O)Nc3ccccc3Br)C2)c1C (stereo not given)	-7%	10µM*	-18%	4%	i	-26%
Cc1onc(-c2ccccc2Cl)c1C(=O)Nc1cccc(-c2nc3ncccn3c2C)c1	7%	8.2µM*	-2%	?	i	-8%
COc1cc(C(=O)NCC(=O)N/N=C/c2ccccn2)cc(OC)c1OC	-7%	i	12%	-2%	i	14%
CCOc1ccc(NS(=O)(=O)c2ccc3c(c2)oc(=O)n3C)cc1	-5%	15µM*	-1%	-3%	i	6%
CC1=C(C(=O)Nc2ccccc2)C(c2ccc(Br)cc2)n2nc(CCCO)nc2N1 (stereo not given)	·	i	·	·	i	·
COc1cc2c(cc1O)CCN[C@@]21CS[C@H]2c3c(OC(C)=O)c(C)c4c(c3C(COC1=O)N1C2C2c3c(cc(C)c(OC)c3O)CC([C@@H]1O)N2C)OCO4 (stereo not given in full)	-5%	·	·	-23%	·	·
COc1ccc(C(=O)Nc2ccc(OCC(F)(F)C(F)F)c(C(F)(F)F)c2)cc1OC	1%[9.22 µM]	?	?	14%	?	?
C[C@@H]1NS(=O)(=O)[C@H]2C[C@@H]3C=C[C@]2(O3)[C@H]1OC(=O)c1ccc(C(C)(C)C)cc1	?	i	-1%	2%	i	-3%
CCSc1nc(-c2cccc(Cl)c2)nc2c1Cc1c(CO)cnc(C)c1O2	·	i	·	·	i	·
O=C(O)c1ccc(N[C@@H]2OC[C@@H](O)[C@@H](O)[C@@H]2O)cc1	-1%	·	·	2%	·	·
O=C(CN1C(=O)CS/C1=C\c1nc(-c2ccc(Cl)cc2)cs1)Nc1cccnc1Cl	?	i	-5%	?	i	-7%
CCOC(=O)c1sc(NC(=O)CC(C)c2ccccc2)nc1C (stereo not given)	?	?	?	27%	?	9.2µM*
CCC(C(=O)NC1CCCCC1)N(Cc1cccs1)C(=O)c1snc(C(N)=O)c1N (stereo not given)	1%	i	-2%	?	i	-1%
CCN(CC)c1ccc(NC(=O)CSc2nc(C3CC3)nc3ccccc23)cc1C	8.2µM*	6.5µM*	9.2µM*	6.5µM*	4.6µM*	6.5µM*
CC1CCCCC1NC(=O)c1ccncc1 (stereo not given)	18µM*	i	1%	3%	i	-1%
COc1ccc(OC)c(NC(=O)c2cnc(Nc3ccccc3OC)c3ccccc23)c1	3.3µM*	6.5µM*	?	24%	7.3µM*	?
COc1cc(C2NC(=O)NC(C)=C2C(=O)OCC2CCCO2)cc(OC)c1OC (stereo not given)	0%	i	11%	-2%	i	6%
COC(=O)c1ccccc1N/C=C1\CCc2c(c(C)nn2-c2ccccn2)C1=O	1%	i	-2%	8.2µM*	i	0%
COc1cc(C)c2sc3ccccc3c(=O)c2c1NCCN(C)C	·	?	?	·	i	?
COc1ccc(CNC(=O)CCS(=O)(=O)c2cc3c4c(c2)CCN4C(=O)CC3)cc1OC	·	i	·	·	i	·
SMILES	SW480 rereplic	KB-V1 cytotox	HT1080-NT tox	MCF10A rereplic	KB-3-1 cytotox	HT1080 IDH1KD tx
O=C(Cn1ncc2c(=O)oc3ccccc3c21)N1CCN(c2ccc(Cl)cc2)CC1	·	i	·	·	i	·
Cc1cc(C(=O)N/N=C/c2ccc(-c3ccc([N+](=O)[O-])cc3Cl)o2)n[nH]1	18µM*	i	-2%	18µM*	i	1%
Cc1cccc(NCc2nnc(-c3ccccc3)o2)c1C	-9%	18µM*	-17%	-2%	i	-18%
CC(CN1CCCC1)OC(=O)C(c1ccccc1)c1ccccc1 (stereo not given)	?	i	10%	0.58µM*	i	18%
Cc1cccc(Nc2nc(N)c([N+](=O)[O-])c(N3CC(C)CC(C)C3)n2)c1 (stereo not given)	?	21µM*	16µM*	26%	?	21µM*
CCOC(=O)C1=C(c2ccccc2)N=c2s/c(=C\c3cccc(O)c3)c(=O)n2C1c1cccs1 (stereo not given)	?	i	?	?	i	?
CCOc1cc(-c2c(C#N)c(N)nc3c2CCCC3C)ccc1O (stereo not given)	?	18µM*	?	?	?	?
Cc1ccnc(N2C(=O)c3cccc4c([N+](=O)[O-])ccc(c34)C2=O)c1	3.7µM*	i	5µM*	4.6µM*	i	2.8µM*
CCSc1nc2c([nH]c3ccccc32)c(=O)n1-c1ccc(F)cc1	·	?	·	·	i	·
Cc1ccc(NC(=O)CN2c3cccc4cccc(c34)S2(=O)=O)cc1	-2%	23µM*	-8%	?	i	-8%
COc1cc(/C=N/NC(=O)COc2ccc(Cl)cc2)ccc1OS(=O)(=O)c1ccc(C)cc1	-1%	16µM*	?	17%	i	?
COc1cc(C(=O)NCC(=O)N/N=C/c2cccs2)cc(OC)c1OC	-16%	?	15%	4%	i	21%
O=C(C1CCCCC1)N1C[C@H](n2cc(-c3ccc(F)cc3)nn2)[C@@H](O)C[C@@H]1c1ccccc1	·	i	4%	·	i	-1%
O=C(CCN1CCCCC1)N/N=C/c1c[nH]c2ccccc12	-7%	i	?	6%	i	11%
COc1ccc(C2=Nc3ccccc3N(C(=O)c3ccc(C)cc3)C2C(=O)NCc2ccccc2)cc1 (stereo not given)	·	?	1%	·	i	7%
CCc1ccc(S(=O)(=O)Nc2ccc3oc(C)c(C(=O)OCCOC)c3c2)cc1	·	i	·	·	i	·
